# Only some compounds are listed: those with a hit (about 1.3% of all), similar ones and a draw of the others.
# ADAM17 inh: ADAM17 inhibitors, primary screen, biochemical, QFRET | 370,000 compounds, 0.83% hits | AID 720648, 2013 | inhibition, % at 6.95 µM | recombinant ADAM17, EDANS/DABCYL FRET peptide cleavage | Disintegrin and metalloproteinase domain-containing protein 17 (Homo sapiens), P78536;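 active means inhibition above the mean of compounds lying between control limits plus 3 SD, set per campaign, cut at about 8.5% in these data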;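 further: 0% = DMSO-only wells as the low control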
# ADAM10 inh: human ADAM10 inhibitors, primary screen, biochemical, QFRET, HTS. inhibition, % at 7 µM. recombinant ADAM10, EDANS/DABCYL FRET peptide cleavage, 3 h. AID 720582, 2013. 370,000 compounds, 0.62% hits. Disintegrin and metalloproteinase domain-containing protein 10 (Homo sapiens), O14672;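 active means inhibition above a per-campaign cutoff equal to the mean of compounds falling between control-based bounds plus 3 SD, cut at about 20% in these data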;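 further: 0% = DMSO wells while the 100% control is not disclosed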
# GC-A act: GC-A stimulated cGMP production enhancers – HEK293 GC-A cells, cGMP TR-FRET, EC30 ANP, primary screen | activation, % at 10 µM | 370,000 compounds, 0.14% hits | 0% at EC30 ANP, 100% saturating ANP; in the data active means activation above about 40%
# NPR2 activator: human GC-B receptor activators, primary screen, HEK293 GC-B cells, cGMP TR-FRET, EC30 CNP | activation, % at 10 µM | 370,000 compounds, 0.11% hits | Atrial natriuretic peptide receptor 2 (Homo sapiens), P20594 | 0% at EC30 CNP, 100% saturating CNP;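 active means activation at 10 µM reaching about 35% in either raw or pattern-adjusted values, limit read from the data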
# ADAM10 ctr: ADAM10 inhibitors, counter-screen for ADAM17 exosite inhibitor project, biochemical, FRET, human ADAM10 | shares compounds with ADAM17 inh | recombinant ADAM10, EDANS/DABCYL FRET peptide cleavage, 3 h | inhibition, % at 6.95 µM | 2,900 compounds, 47% hits | AID 743256, 2014;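 active means mean inhibition over the triplicate runs exceeds the activity threshold set in the earlier primary screen, cut at about 20% in these data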;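 further: 0% = DMSO wells and 100% = marimastat wells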
# ADAM17 confirm: ADAM17 inhibitors, hit retest, confirmation, biochemical, QFRET peptide cleavage; recombinant ADAM17, EDANS/DABCYL QFRET peptide cleavage; 2,900 compounds, 65% hits; inhibition, % at 6.95 µM; shares compounds with ADAM17 inh; AID 743257, 2014;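 active means mean inhibition across replicates above the hit cutoff set in the primary screen, cut at about 8.5% in these data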;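 further: 0% = DMSO wells and 100% = marimastat wells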
# * marks the source's active call; other numbers are inactive results; nt = not tested or not shown.
SMILES,ADAM17 inh,ADAM10 inh,GC-A act,NPR2 activator,ADAM10 ctr,ADAM17 confirm
Cc1noc(C)c1NC(=O)Nc1cccc2c1O[C@H](CN(C)S(=O)(=O)c1ccc(F)cc1)[C@@H](C)CN([C@H](C)CO)C2=O,11*,3,2,1,3,2
CNC(=O)C[C@H]1C(=O)N(CCc2ccccc2)C[C@@H]1CSC,-4,-16,-3,1,nt,nt
CCOC(=O)CC[C@@]1(C(=O)OCC)C[C@@H](CC(=O)N2CCOCC2)C(=O)N2CCCC=C21,1,1,2,-3,nt,nt
O=C(Cc1ccc(Nc2nc3ccc(Br)cc3[nH]2)cc1)NCCc1cccs1,8.9*,7,-6,-7,14,9.5*
O=S(=O)(c1ccc2nc(Cc3ccccc3)[nH]c2c1)N1CCOCC1,8.8*,18,-2,4,13,6
Cc1ccc(CN(C)C(=O)CN2C(=O)NC(c3ccccc3)(c3ccccc3)C2=O)c(C)c1,9.1*,8,-1,-7,31*,13*
CCOC(=O)[C@]12CCCCC/C=C\1N(Cc1ccc(OC)cc1)C(=O)[C@H]2CC(=O)N1CCC(c2ccccc2)CC1,9.4*,11,-2,7,11,7
Cc1ccc(CN(CC(=O)N/N=C/c2ccccc2[N+](=O)[O-])S(=O)(=O)c2ccc(C)cc2)cc1,9.1*,13,-2,-3,33*,14*
CCOC(=O)N1CCN(S(=O)(=O)c2ccc(C(=O)NNc3nc4c(C)cccc4s3)cc2)CC1,8,8,-2,0,nt,nt
CC(=O)Nc1ccc(NC(=O)c2cc([N+](=O)[O-])cc([N+](=O)[O-])c2)cc1,-3,0,-2,-5,nt,nt
Cc1ccccc1NC(=O)Cc1nc(COC(=O)c2nc(Cl)ccc2Cl)cs1,-2,-6,1,2,nt,nt
S=C(NCc1ccccc1)NCc1cccc(CNC(=S)NCc2ccccc2)c1,9.3*,13,1,-3,22*,14*
O=C(C[n+]1ccccc1)Nc1nc2ccccc2s1,9.4*,15,1,8,9,15*
COC(=O)C1=C(C)N=C2SCCC(=O)N2C1c1ccc(OC(=O)c2ccco2)cc1 (centres undefined),17*,16,-3,-3,1,1
O=S(=O)(Cc1ccc(Cl)cc1)NCC1CCCO1 (centres undefined),0,11,-2,4,nt,nt
O=C(CC1SC(=O)N(c2ccccc2)C1=O)Nc1ccccc1 (centres undefined),9.3*,12,6,1,1,16*
Cn1ccnc1C(=O)c1ccc(Cl)c(S(=O)(=O)N2CCOCC2)c1,-6,-8,2,2,nt,nt
CCOCCCn1c(SC(C(=O)Nc2cc(C)ccc2C)c2ccccc2)nnc1-c1ccc(Cl)cc1 (centres undefined),9.9*,-8,-1,1,2,6
COCCn1c(SCC(=O)c2c(N)n(C3CC3)c(=O)[nH]c2=O)nc2ccccc21,1,-18,2,2,nt,nt
O=C(Nc1ccccc1)C1C2CCC3C(CCC21)C3(Cl)Cl (centres undefined),8.8*,13,3,7,13,9.6*
CSCC[C@H](NC(=O)[C@H]1CC[C@H](CNC(=O)[C@@H](N)Cc2ccccc2)CC1)C(=O)O,0,0,5,6,nt,nt
O=C(CSc1nnc(-c2cccs2)n1Cc1ccco1)Nc1ccc(OCc2ccccc2)cc1,9.4*,17,0,7,23*,12*
COC(=O)c1ccc(Cn2ccc3ccc(-c4ccc5ccn(C(=O)c6cccc(OC)c6)c5c4)cc32)cc1,-2,-15,-2,2,nt,nt
COC(=O)[C@]12C[C@H](CC(=O)NCc3ccccc3)C(=O)N(Cc3ccco3)C1=C[C@H](COCc1ccccc1)O[C@@H]2C,10*,6,0,4,27*,12*

# Source: PubChem BioAssay
